Results filed as inconclusive are left out. Activity calls are given as the source filed them. Calls follow the shape of the dose curve; as a rule, active = well fitted curve in the direction sought with a large enough effect; inconclusive = small, poorly fitted or top-dose-only effect, or another doubt; inactive = no such curve, though single readings can be large; an effect the other way counts as inactive or inconclusive.
Assays:
[1] = qHTS of pediatric cancer cell lines to identify multiple opportunities for drug repurposing: Primary screen for U-2 OS cells (AID 1347096); also: nearly all actives have a fitted effect of over 50% in size
Summary of the method: (§1)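 Cells (500-1,000/well) in growth media were settled 5 h at 37 degrees C, then given compounds for 48 h. Viability was read as CellTiter-Glo luminescence. Primary runs used MIPE at 11 points (0.78 nM-46 µM) and NPC at 8 points (0.59 nM-46 µM); follow-ups used 11 points.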

[2] = qHTS of pediatric cancer cell lines to identify multiple opportunities for drug repurposing: Primary screen for SK-N-SH cells (AID 1347098); also: nearly all actives have a fitted effect of over 65% in size
Summary of the method: (§2)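 Cells (500-1,000/well) rested 5 h, then received compounds for 48 h; metabolically active cells were measured by CellTiter-Glo luminescence. Final concentrations spanned up to 46 µM (MIPE, 11-point) or 0.59 nM-46 µM (NPC, 8-point) in primary screens, 11-point in follow-ups.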

[3] = qHTS of pediatric cancer cell lines to identify multiple opportunities for drug repurposing: Primary screen for LAN-5 cells (AID 1347100)
Summary of the method: as §1

[4] = qHTS of pediatric cancer cell lines to identify multiple opportunities for drug repurposing: Primary screen for BT-12 cells (AID 1347101); also: nearly all actives have a fitted effect of over 25% in size
Summary of the method: as §2

[5] = qHTS of pediatric cancer cell lines to identify multiple opportunities for drug repurposing: Primary screen for Rh18 cells (AID 1347102); also: nearly all actives have a fitted effect of over 65% in size
Summary of the method: as §1

[6] = qHTS of pediatric cancer cell lines to identify multiple opportunities for drug repurposing: Primary screen for OHS-50 cells (AID 1347103); also: nearly all actives have a fitted effect of over 40% in size
Summary of the method: as §2

[7] = qHTS of pediatric cancer cell lines to identify multiple opportunities for drug repurposing: Primary screen for RD cells (AID 1347104); also: nearly all actives have a fitted effect of over 55% in size
Summary of the method: (§3)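 Phenotypic viability qHTS, 48 h compound exposure, CellTiter-Glo luminescence read-out; multi-concentration dosing so that potency and efficacy derive directly from the primary screen's curves.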

[8] = qHTS of pediatric cancer cell lines to identify multiple opportunities for drug repurposing: Primary screen for MG 63 (6-TG R) cells (AID 1347105); also: nearly all actives have a fitted effect of over 50% in size
Summary of the method: as §3

[9] = qHTS of pediatric cancer cell lines to identify multiple opportunities for drug repurposing: Primary screen for control Hh wild type fibroblast cells (AID 1347106); also: nearly all actives have a fitted effect of over 55% in size
Summary of the method: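 Viability after 48 h compound treatment at 37C, 500-1,000 cells/well, read as ATP luminescence with CellTiter-Glo. Primary screens used 11-point (MIPE, 0.78 nM-46 µM) or 8-point (NPC, 0.59 nM-46 µM) final concentrations; follow-up screens used 11-point dilutions.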

[10] = qHTS of pediatric cancer cell lines to identify multiple opportunities for drug repurposing: Primary screen for Rh30 cells (AID 1347107); also: nearly all actives have a fitted effect of over 75% in size
Summary of the method: as §1

[11] = qHTS of pediatric cancer cell lines to identify multiple opportunities for drug repurposing: Primary screen for Rh41 cells (AID 1347108); also: nearly all actives have a fitted effect of over 70% in size
Summary of the method: as §3

[12] = qHTS of pediatric cancer cell lines to identify multiple opportunities for drug repurposing: Confirmatory screen for NB1643 cells (AID 1347109); also: nearly all actives have a fitted effect of over 45% in size
Summary of the method: as §1

[13] = qHTS of pediatric cancer cell lines to identify multiple opportunities for drug repurposing: Confirmatory screen for A673 cells (AID 1347110);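 also: cells exposed to compound for 48 h before the viability read; nearly all actives have a fitted effect of over 65% in size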
Summary of the method: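 A673 cells seeded at 500-1,000 cells/well, rested 5 h, then dosed; primary MIPE 11-point (0.78 nM to 46 µM), NPC (0.59 nM to 46 µM); confirmatory 11-point. CellTiter-Glo luminescence after 48 h.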

[14] = qHTS of pediatric cancer cell lines to identify multiple opportunities for drug repurposing: Confirmatory screen for SK-N-MC cells (AID 1347111);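 also: cells exposed to compound for 48 h before the readout; nearly all actives have a fitted effect of over 70% in size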
Summary of the method: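 Metabolically active cells were quantified by ATP-dependent luminescence (CellTiter-Glo, 15 min at room temperature) following 48 h treatment. Cells had been plated at 500-1,000 per well and settled for 5 h beforehand.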

[15] = qHTS of pediatric cancer cell lines to identify multiple opportunities for drug repurposing: Confirmatory screen for BT-12 cells (AID 1347112); also: nearly all actives have a fitted effect of over 55% in size
Summary of the method: as §1

[16] = qHTS of pediatric cancer cell lines to identify multiple opportunities for drug repurposing: Confirmatory screen for LAN-5 cells (AID 1347113); also: nearly all actives have a fitted effect of over 65% in size
Summary of the method: as §1

[17] = qHTS of pediatric cancer cell lines to identify multiple opportunities for drug repurposing: Confirmatory screen for DAOY cells (AID 1347114); also: nearly all actives have a fitted effect of over 65% in size
Summary of the method: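 Viability measured as metabolically active cells via CellTiter-Glo luminescence following 48 hours of compound exposure, 11-point dilutions in confirmatory testing. 500-1,000 cells/well plated 5 hours before dosing; controls were DMSO and 2.3 µM bortezomib.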

[18] = qHTS of pediatric cancer cell lines to identify multiple opportunities for drug repurposing: Confirmatory screen for NB-EBc1 cells (AID 1347115);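 also: cells exposed to compound for 48 h before the viability read; nearly all actives have a fitted effect of over 45% in size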
Summary of the method: as §1

[19] = qHTS of pediatric cancer cell lines to identify multiple opportunities for drug repurposing: Primary screen for Saos-2 cells (AID 1347097); also: nearly all actives have a fitted effect of over 40% in size
Summary of the method: as §3

[20] = qHTS of pediatric cancer cell lines to identify multiple opportunities for drug repurposing: Primary screen for NB1643 cells (AID 1347099); also: nearly all actives have a fitted effect of over 50% in size
Summary of the method: as §3
Potency is read from the fitted curve at half-maximal effect.

Structure (SMILES)	Potency [1]	Potency [2]	Potency [3]	Potency [4]	Potency [5]	Potency [6]	Potency [7]	Potency [8]	Potency [9]	Potency [10]	Potency [11]	Potency [12]	Potency [13]	Potency [14]	Potency [15]	Potency [16]	Potency [17]	Potency [18]	Potency [19]	Potency [20]
C=CC(=O)Nc1cccc(Oc2nc(Nc3ccc(N4CCN(C)CC4)cc3)ncc2Cl)c1	4.69 µM (active)	3.83 µM (active)	2.64 µM (active)	17.2 µM (active)	3.72 µM (active)	3.06 µM (active)	20.9 µM (active)	7.43 µM (active)	16.6 µM (active)	18.7 µM (active)	11.8 µM (active)	8.27 µM (active)	16.5 µM (active)	1.31 µM (active)	16.5 µM (active)	6.57 µM (active)	18.5 µM (active)	18.5 µM (active)	–	–
COc1cc(=C2C=c3ccccc3=N2)[nH]c1=Cc1[nH]c(C)cc1C	–	19.2 µM (active)	5.9 µM (active)	6.85 µM (active)	10.5 µM (active)	7.69 µM (active)	2.96 µM (active)	11.8 µM (active)	10.5 µM (active)	–	5.9 µM (active)	14.7 µM (active)	2.19 µM (active)	11.7 µM (active)	26.1 µM (active)	10.4 µM (active)	–	–	4.69 µM (active)	14.8 µM (active)
Cn1c2ccccc2c2c3c(c4c5ccccc5n(CCC#N)c4c21)CNC3=O	–	5.41 µM (active)	5.9 µM (active)	–	–	5.44 µM (active)	–	14.8 µM (active)	–	–	–	20.8 µM (active)	4.65 µM (active)	0.465 µM (active)	inactive	–	–	23.3 µM (active)	0.935 µM (active)	1.87 µM (active)
Cc1cc(Nc2ncnc3ccc(-c4ccc(CNCCS(C)(=O)=O)o4)cc23)ccc1Oc1ccn2ncnc2c1	–	21.5 µM (active)	14.8 µM (active)	6.85 µM (active)	20.9 µM (active)	1.22 µM (active)	16.6 µM (active)	18.7 µM (active)	inactive	–	11.8 µM (active)	–	–	20.8 µM (active)	inactive	20.8 µM (active)	–	–	2.09 µM (active)	16.6 µM (active)
COc1ccc(OC)c(-c2nnc3ccc(-c4ccc(OC)c(O[C@@H]5CCOC5)c4)nn23)c1	–	30.4 µM (active)	26.4 µM (active)	9.68 µM (active)	13.2 µM (active)	17.2 µM (active)	–	–	–	–	20.9 µM (active)	5.22 µM (active)	10.4 µM (active)	4.65 µM (active)	inactive	–	–	–	29.6 µM (active)	18.7 µM (active)
Nc1cc(C(F)(F)F)c(-c2cc(N3CCOCC3)nc(N3CCOCC3)n2)cn1	–	0.482 µM (active)	0.469 µM (active)	1.22 µM (active)	0.59 µM (active)	0.153 µM (active)	0.743 µM (active)	0.187 µM (active)	–	11.8 µM (active)	1.18 µM (active)	–	2.93 µM (active)	5.22 µM (active)	–	–	–	–	1.48 µM (active)	0.296 µM (active)
COc1cc2nccc(Oc3ccc(NC(=O)C4(C(=O)Nc5ccc(F)cc5)CC4)cc3)c2cc1OC	–	3.41 µM (active)	1.48 µM (active)	15.3 µM (active)	10.5 µM (active)	27.3 µM (active)	16.6 µM (active)	–	–	–	9.35 µM (active)	inactive	18.5 µM (active)	–	inactive	–	–	inactive	18.7 µM (active)	9.35 µM (active)
Cc1c(Cn2c(C)nc3c(C(=O)O)cc(N4CCOCC4)cc32)cccc1C(F)(F)F	inactive	–	inactive	inactive	inactive	–	1.66 µM (active)	2.96 µM (active)	inactive	–	7.43 µM (active)	inactive	inactive	–	inactive	–	–	inactive	–	–
NC1(Cc2ccc(Cl)cc2)CCN(c2ncnc3[nH]ccc23)CC1	–	27.1 µM (active)	18.7 µM (active)	–	–	6.11 µM (active)	11.8 µM (active)	14.8 µM (active)	–	–	3.32 µM (active)	–	–	–	–	–	–	–	5.26 µM (active)	20.9 µM (active)
CC1(C)CC(=O)c2c(C(F)(F)F)nn(-c3ccc(C(N)=O)c(NC4CCC(OC(=O)CN)CC4)c3)c2C1 (stereo unspecified)	–	0.482 µM (active)	0.187 µM (active)	–	0.418 µM (active)	0.306 µM (active)	0.187 µM (active)	–	–	–	0.372 µM (active)	–	–	–	–	–	–	–	0.264 µM (active)	0.235 µM (active)
O=C(C=Cc1cccnc1)NCCCCC1CCN(C(=O)c2ccccc2)CC1	0.118 µM (active)	0.482 µM (active)	–	–	–	–	–	–	inactive	–	0.118 µM (active)	inactive	inactive	inactive	inactive	inactive	inactive	inactive	–	–
Cc1nc2cnc3ccc(C#Cc4cccnc4)cc3c2n1-c1ccc(C(C)(C)C#N)cc1	–	0.0681 µM (active)	5.9 µM (active)	–	1.18 µM (active)	0.0968 µM (active)	0.0833 µM (active)	0.0743 µM (active)	–	0.469 µM (active)	0.0833 µM (active)	12 µM (active)	2.69 µM (active)	1.7 µM (active)	–	3.02 µM (active)	13.5 µM (active)	–	0.235 µM (active)	3.32 µM (active)

From PubChem BioAssay (NCATS)
